SMILES strings stand for the structures. Values joined by “and” are separate entries in the source; they are usually repeats but may differ in a detail not shown here. Equal values may be shown once. The panel holds about 83,000 compounds, 20% with a hit somewhere; the sample as a whole holds those more often.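 Method: cells in 96-well plates; compound added at one concentration; 48 h incubation; percent growth measured; values under 10 scored active.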 A number with no mark means an inactive call. Active and inactive are the calls of the source.

The test has as its system MDA-MB-468 breast. Kind of test: NCI-60 one-dose screen, 48 h (100 = growth as untreated, 0 = no growth, -100 = all killed). To be noted: 10 µM unless noted.
`COc1cc2cc(Oc3ccc(NC(=O)Nc4cccc(C(F)(F)F)c4)cc3)c(C)nc2cc1OCCN(C)C`: the growth was 79.6%.
Take `COc1cc(C2Cc3ncccc3-c3[nH]c(=O)c4cccnc4c32)cc(OC)c1OC` (stereo not drawn): the growth was 22.8%.
For `O=S(=O)(Nc1ccc(-c2nc(-c3cccc(O)c3)c(-c3ccnc(Br)c3)[nH]2)cc1)c1ccccc1`, the growth was -3.6% (active).
Then `COCCNC(=O)Cc1cc(-c2ccc(Cl)cc2)n(-c2ccccc2)c1C`, with 73%; and `CCOC(=O)c1cnc2ccc(Br)cc2c1Nc1cccc(S(=O)(=O)NC)c1`, with 90.8%; and `OC(c1cc(-c2ccc(C(F)(F)F)cc2)nc(C(F)(F)F)c1)C1CCCCN1` (stereo not drawn), with -88.4% (active) and -89.6% (active) and -76.3% (active).
To `O=C(Nc1ccncc1)C(=O)c1cn(S(=O)(=O)c2cccc(F)c2)c2ccccc12` belongs 12%; to `COc1cc(-c2nc3cc(Cl)c(Cl)cc3[nH]2)ccc1OCC(=O)N=Nc1c(O)[nH]c2ccc([N+](=O)[O-])cc12`, 4.59% (active); to `O=C(NCCN1CCCC1)c1ccc(-c2nc3ccc4[nH]ncc4c3c3c2CCCC3)cc1`, -43.9% (active).
Regarding `Cc1cc(C)c2nc(C)c(C)[n+]([O-])c2c1`, the growth is 101%.
To `C[C@]12CC[C@@H]3c4cc(OC(F)F)c(OS(N)(=O)=O)cc4CC[C@H]3[C@@H]1CC[C@@H]2OS(N)(=O)=O` belongs 11.9%; to `CC12CCC(C(=O)CC1=O)C2(C)C` (stereo not drawn), 99.3%; to `CS(=O)(=O)Nc1cc(-c2ccc3ncc(C#N)c(NCc4cccc(F)c4)c3c2)cnc1Cl`, -37.9% (active).

The values are drawn from PubChem BioAssay (NCI).
